For 13 molecules, growth results are on record in PubChem BioAssay (NCI).

Among the test systems are DU-145 prostate; K-562 leukemia; MALME-3M melanoma; MDA-MB-231 breast; RXF 393 renal; SF-268 CNS; SF-295 CNS; SF-539 CNS; UACC-257 melanoma; M14 melanoma.
Holding throughout (test): NCI-60 one-dose screen, 48 h (100 = growth as untreated, 0 = no growth, -100 = all killed)
Holding throughout (conditions): 10 µM

The panel holds about 83,000 compounds, 20% with a hit somewhere; the sample as a whole holds those more often.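 The test compound was applied at a single concentration to cells in 96-well plates for 48 hours, and percent growth was recorded.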 Unmarked numbers belong to inactive results. The source made the active and inactive calls. How the source made its calls: active means growth percent below 10; inactive means the rest.

On to `C=CCN(CC=C)C(=O)[C@H](CC)[C@@H]1CC[C@@H](C)[C@@H]([C@H](C)[C@@H](O)[C@@H](C)C(=O)[C@H](CC)C2O[C@]3(C=C[C@@H](O)[C@]4(CC[C@@](C)([C@H]5CC[C@](O)(CC)[C@H](C)O5)O4)O3)[C@H](C)C[C@@H]2C)O1` (stereo not given in full), for which the growth was 53.7% in the assay with DU-145 prostate; 14.3% with K-562 leukemia; -22.4% (active) with MALME-3M melanoma; -36.3% (active) in the assay on MDA-MB-231 breast; -1.56% (active) with RXF 393 renal; 41.7% with SF-268 CNS. For the same molecule, the growth in the assay with SF-295 CNS was -16% (active); with SF-539 CNS, 29.1%; in the assay with UACC-257 melanoma, 7.88% (active); in the assay on M14 melanoma, 17.9%.

For `CC(=O)C1CCC2C3CC=C4CC(SC(=N)N)CCC4(C)C3CCC12C` (stereo not given), the growth in the assay on DU-145 prostate was 75.5%; in the assay with K-562 leukemia, -5.34% (active); in the assay with MALME-3M melanoma it was -6.9% (active); with MDA-MB-231 breast, 46.6%; in the assay on RXF 393 renal, 25.6%; in the assay with SF-268 CNS it was 72%. In addition, the growth was 51.1% with SF-295 CNS, 65.5% with SF-539 CNS, 13.6% in the assay with UACC-257 melanoma and 18.3% with M14 melanoma.

As for `COc1ccc(-c2nn(-c3cccc(Cl)c3)cc2-c2cc(-c3cccs3)[nH]c(=S)n2)cc1`, the growth was 74.6% in the assay with DU-145 prostate; 28.3% in the assay with K-562 leukemia; 31.1% in the assay with MALME-3M melanoma; 83.3% with MDA-MB-231 breast; 56.7% in the assay on RXF 393 renal; 61.6% with SF-268 CNS. Also, the growth was 8.31% (active) in the assay on SF-295 CNS, 69.3% in the assay with SF-539 CNS, 88.6% in the assay with UACC-257 melanoma and 33.6% with M14 melanoma.

Regarding `CN1C(=O)C2(Nc3cc(Cl)ccc3S2)c2cc(Cl)ccc21` (stereo not given), the growth is 104% in the assay with DU-145 prostate; 75.4% with K-562 leukemia; 113% in the assay on MALME-3M melanoma; 69.3% in the assay on MDA-MB-231 breast; 106% in the assay with RXF 393 renal; 93.8% in the assay on SF-268 CNS. Besides, the growth with SF-295 CNS is 99.3%; in the assay on SF-539 CNS, 106%; with UACC-257 melanoma, 101%; in the assay with M14 melanoma it was 102%.

In the case of `CC(C)(C)OC(=O)CN1CCc2c(sc3ncnc(N/N=C/c4ccccc4Br)c23)C1`, the growth with DU-145 prostate is 94.6%; with K-562 leukemia it was 16.6%; in the assay with MALME-3M melanoma, 93.2%; in the assay on MDA-MB-231 breast, 65.5%; with RXF 393 renal, 70.3%; in the assay on SF-268 CNS, 76.9%. The growth with SF-295 CNS was 99.2%; in the assay with SF-539 CNS, 84.1%; in the assay on UACC-257 melanoma, 92.7%; with M14 melanoma it was 73.4%.

Regarding `COc1ccc(-c2cc(-c3ccc(Cl)cc3)nc(SCCCC(=O)NO)n2)cc1OC`, the growth with DU-145 prostate was 14.2%; in the assay with K-562 leukemia, 3.01% (active); in the assay on MALME-3M melanoma, 6.86% (active); with MDA-MB-231 breast, 6.55% (active); in the assay with RXF 393 renal, -38.2% (active); in the assay with SF-268 CNS it was 8.6% (active). Also, the growth in the assay with SF-295 CNS is -32.6% (active); in the assay with SF-539 CNS, -35.7% (active); in the assay on UACC-257 melanoma it was 16.1%; in the assay with M14 melanoma, -40.2% (active).

In the case of `CC(C)(C)c1ccc(S(=O)(=O)N[C@H]2CC[C@H]3[C@@H]4CCc5cc(OS(=O)(=O)O)ccc5[C@H]4CC[C@]23C)cc1`, the growth with DU-145 prostate is 63.3%; in the assay with K-562 leukemia, 22%; in the assay on MALME-3M melanoma, 41.8%; in the assay with MDA-MB-231 breast, 26.4%; with RXF 393 renal, 9.08% (active); in the assay on SF-268 CNS it was 51.2%. Besides, the growth in the assay with SF-295 CNS was 44.7%; in the assay on SF-539 CNS, 82.4%; in the assay on UACC-257 melanoma, 68.2%; with M14 melanoma it was 54.2%.

As to `CN(C)CCOc1cccc(NC2=C(Cl)C(=O)C(Nc3cccc(OCCN(C)C)c3)=C(Cl)C2=O)c1`, the growth was -100% (active) with DU-145 prostate; -30.7% (active) in the assay on K-562 leukemia; -74.8% (active) in the assay with MALME-3M melanoma; -75.2% (active) with MDA-MB-231 breast; -76.5% (active) in the assay with RXF 393 renal; -50% (active) in the assay with SF-268 CNS. For the same molecule, the growth in the assay with SF-295 CNS was 66.5%; with SF-539 CNS, -86.4% (active); with UACC-257 melanoma, -97.3% (active); in the assay on M14 melanoma, -74% (active).

Turning to `COc1cccc(N=Nc2cccc(OC)c2)c1`, the growth in the assay on DU-145 prostate is 112%; in the assay on K-562 leukemia, 87.8%; in the assay with MALME-3M melanoma, 101%; in the assay on MDA-MB-231 breast, 84%; with RXF 393 renal, 91.2%; in the assay with SF-268 CNS, 103%. Further, the growth with SF-295 CNS is 92.8%; in the assay on SF-539 CNS it was 95.4%; in the assay on UACC-257 melanoma, 90.9%; in the assay with M14 melanoma it was 90.7%.

On to `O=C(CSc1nnc(-c2ccc(Cl)cc2)o1)Nc1ccc(C(=O)/C=C/c2ccc(Cl)cc2)cc1`, for which the growth is 103% with DU-145 prostate; 93.4% with K-562 leukemia; 114% in the assay with MALME-3M melanoma; 104% in the assay with MDA-MB-231 breast; 99.1% in the assay on RXF 393 renal; 99.7% with SF-268 CNS. Moreover, the growth was 101% with SF-295 CNS, 117% in the assay on SF-539 CNS, 98.7% with UACC-257 melanoma and 104% in the assay with M14 melanoma.

For `Cc1c(O)c(=O)ccn1C1CCC(CC2CCC(n3ccc(=O)c(O)c3C)CC2)CC1` (stereo not given), the growth with DU-145 prostate is 39.6%; with K-562 leukemia it was 18.3%; with MALME-3M melanoma, 63.8%; in the assay with MDA-MB-231 breast, 43.4%; in the assay on RXF 393 renal, 44.1%; in the assay on SF-268 CNS it was 30.1%. The growth in the assay with SF-295 CNS was 54.9%; with SF-539 CNS, 11.9%; with UACC-257 melanoma, 45.5%; in the assay on M14 melanoma, 47.2%.

Turning to `COc1ccc(/C(C#N)=C/c2ccccc2OC)cc1`, the growth with DU-145 prostate is 68.1%; in the assay on K-562 leukemia it was 21%; in the assay on MALME-3M melanoma it was 19.9%; in the assay on MDA-MB-231 breast it was 56.2%; in the assay on RXF 393 renal, 25.5%; in the assay on SF-268 CNS, 60.7%. For the same molecule, the growth with SF-295 CNS is 22.9%; with SF-539 CNS it was 42.2%; in the assay on UACC-257 melanoma, 47.8%; in the assay on M14 melanoma it was 20.7%.

As for `CCOC(=O)c1cc(C(=O)c2ccc(F)cc2F)n2ccccc12`, the growth in the assay on DU-145 prostate was 105%; with K-562 leukemia, 85.9%; in the assay with MALME-3M melanoma, 120%; with MDA-MB-231 breast, 79.9%; with RXF 393 renal it was 99.3%; with SF-268 CNS it was 85.7%. Besides, the growth in the assay on SF-295 CNS was 94.7%; in the assay with SF-539 CNS, 95.2%; in the assay on UACC-257 melanoma, 93.4%; with M14 melanoma, 108%.
